From PubChem BioAssay
This is a sample that favours compounds with a hit; in the whole collection about 18% have one here.
DT40 TDP1 CPT: qHTS for Inhibitors of human tyrosyl-DNA phosphodiesterase 1 (TDP1): qHTS in cells in presence of CPT; chicken DT40 Tdp1-/-;hTDP1 cells + 20 nM CPT, ATP luminescence, 48 h; Potency, µM (series often up to 46.2 µM), for the others: at the highest dose activity change, negative = growth inhibition, actives largely listed as inhibitors; actives 12% (n = 420,000); AID 686979, 2013; also: potency is read from the fitted curve at half-maximal effect; nearly all actives have a fitted effect of over 55% in size
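Cell growth measured by CellTiter-Glo luminescence after a minimum 48 h, 37 C compound exposure with 20 nM CPT in Tdp1-knockout DT40 cells stably expressing hTDP1, seeded 400/well; qHTS titration format.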
IL-1B inflam inh: qHTS for Inhibitors of Inflammasome Signaling: IL-1-beta AlphaLISA Primary Screen; AID 743279, 2014; activity change, % at 57.5 µM; actives 4.7% (n = 360,000); THP-1 LPS/ATP IL-1B secretion, AlphaLISA, 16 h; active compounds read low; in the data active = activity change below about -50%; inconclusive = mostly about -30% to -49%
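Secreted IL-1B measured by AlphaLISA bead assay after 16 h compound exposure of THP-1 cells; compounds (final up to 57.5 uM) added 1 h before LPS (250 ng/mL) and ATP (1.25 mM) stimulation; lower signal means less secretion.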
RORg inh: qHTS for inhibitors of ROR gamma transcriptional activity | Drosophila S2 Gal4-RORgamma UAS-luciferase reporter, 20 h | Nuclear receptor ROR-gamma (Mus musculus), P51450 | actives 5.4% (n = 310,000) | Potency, µM (doses to about 53.6 µM), for inactives: top-dose activity change, negative = inhibition, usual class: inhibitors; also: potency is read from the fitted curve at half-maximal effect; nearly all actives have a fitted effect of over 60% in size
Target sequence (P51450 whole entry, looked up, the tested form may be a part): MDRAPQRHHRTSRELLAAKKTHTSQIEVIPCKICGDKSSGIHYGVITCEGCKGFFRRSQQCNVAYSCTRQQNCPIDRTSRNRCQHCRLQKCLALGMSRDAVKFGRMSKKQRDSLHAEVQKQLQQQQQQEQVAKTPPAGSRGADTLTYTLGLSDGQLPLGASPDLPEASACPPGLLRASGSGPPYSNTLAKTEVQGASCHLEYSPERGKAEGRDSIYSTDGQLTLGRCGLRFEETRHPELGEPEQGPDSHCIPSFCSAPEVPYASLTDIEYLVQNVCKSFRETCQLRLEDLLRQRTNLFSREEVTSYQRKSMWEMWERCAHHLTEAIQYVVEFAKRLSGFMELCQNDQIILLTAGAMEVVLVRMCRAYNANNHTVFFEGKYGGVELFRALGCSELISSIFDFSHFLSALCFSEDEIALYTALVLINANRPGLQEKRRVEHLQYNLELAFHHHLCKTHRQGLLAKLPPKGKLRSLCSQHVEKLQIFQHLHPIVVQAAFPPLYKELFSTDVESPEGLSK
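In this cell-based reporter format, copper sulfate (700 uM final) drives Gal4–ROR gamma fusion expression from a metallothionein promoter in Drosophila Schneider cells; compounds preincubated 1 hr, reporter read after 20 hr at ambient temperature.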
Gal4-VP16 FLuc: VP16 counterscreen qHTS for inhibitors of ROR gamma transcriptional activity; actives 3.5% (n = 310,000); AID 2546, 2010; Potency, µM (top dose mostly 53.6 µM), for inactives: at the highest dose activity, negative = inhibition, actives largely listed as inhibitors; Drosophila S2 Gal4-VP16 UAS-luciferase, luminescence, 20 h;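 also: Gal4-VP16 expression switched on by copper sulfate through the metallothionein promoter; potency is read from the fitted curve at half-maximal effect; nearly all actives have a fitted effect of over 50% in size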
DT40 TDP1 no CPT: qHTS for Inhibitors of human tyrosyl-DNA phosphodiesterase 1 (TDP1): qHTS in cells in absence of CPT. DT40 Tdp1-/- hTDP1 cells, no CPT, ATP luminescence, 48 h. Potency, µM (titrated, usually from 46.2 µM), inactives show top-dose activity change, negative = growth inhibition, most hits filed as inhibitors. actives 15% (n = 420,000); also: potency is read from the fitted curve at half-maximal effect; nearly all actives have a fitted effect of over 55% in size
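Growth of hTDP1-complemented DT40 Tdp1-knockout cells is measured by ATP luminescence after at least 48 hr compound exposure at 37 °C, with DMSO substituting for the 20 nM CPT used in the parallel screen.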
LDHA block: qHTS assay for inhibitors of human lactate dehydrogenase; purified LDHA, NADH/diaphorase-resazurin fluorescence; active compounds read low; actives 0.15% (n = 480,000); AID 1347041, 2019; activity change, % (values are at about 110 or 230 µM); L-lactate dehydrogenase A chain (Homo sapiens), P00338; in the data active = activity change below about -30%; inconclusive = mostly about -25% to -30%;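 also: plate controls were DMSO wells for no effect and wells without enzyme for full effect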
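Remaining NADH was detected by diaphorase (0.133 mg/mL) converting 37 µM resazurin to fluorescent resorufin, read at 0 and 20 minutes. The preceding 5-minute room-temperature reaction used 2 nM LDHA, 0.2 mM sodium pyruvate and 0.06 mM NADH at pH 7.4.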
Starred values were filed as active, the others as inactive; ? = inconclusive; · = no result given; [ ] = remark or other dose. Unless noted, calls follow the shape of the dose curve; as a rule, active = well fitted curve in the direction sought with a large enough effect; inconclusive = small, poorly fitted or top-dose-only effect, or another doubt; inactive = no such curve, though single readings can be large; an effect the other way counts as inactive or inconclusive. Unless noted, % is scaled to controls: 0 for no effect and ±100 for the full control effect.

SMILES	DT40 TDP1 CPT	IL-1B inflam inh	RORg inh	Gal4-VP16 FLuc	DT40 TDP1 no CPT	LDHA block
CSc1ccc(Cc2ccc(Cl)cc2Cl)nn1	-13%	-14	14%	-2%	-13%	-5
CCN(c1ccccc1)S(=O)(=O)c1cccc(C(=O)Nc2ccc3oc(C)nc3c2)c1	·	·	·	·	·	-24
CN(CCOc1cccc(Cl)c1)Cc1nc(N)nc(N)n1	·	·	·	·	·	-7
CC(=O)Nc1ccc(C(=O)Nc2nc(-c3cccnc3)cs2)cc1	-28%	-19	-33%	0%	?	-4
O=C(Cn1ccc2ccc(Cl)cc21)Nc1ccc2c(c1)OCO2	·	·	·	·	·	4
CCC(C)c1ccc(NC(=O)COc2ncnc3ccccc23)cc1 (configuration not stated)	·	·	·	·	·	-10
Cn1nccc1-c1ccc(C(=O)Nc2cccc(NS(C)(=O)=O)c2)c2occc12	?	-50*	·	·	26µM*	-7
CCCn1c(N2CCN(Cc3c(F)cccc3Cl)CC2)nc2c1c(=O)[nH]c(=O)n2C	·	·	·	·	·	-2
Cc1cccc(NC(=S)NCCc2ccc3c(c2)OCCO3)c1C	?	-24	4µM*	?	?	3
Cc1c(C(=O)NCCc2ccccc2)oc2ccc(S(=O)(=O)N3CCOCC3)cc12	-24%	-4	48%	1%[0.365 µM]	?	5
Cn1nc(CC(=O)Nc2ccc(Cl)c(Cl)c2)c2ccccc2c1=O	·	·	·	·	·	-2
Cc1ccc(S(=O)(=O)Oc2ccc(Cl)cc2C2C3=C(CCCC3=O)OC3=C2C(=O)CCC3)cc1	·	·	·	·	·	10
Cc1ccc2c(C)c(C(=O)N(C)C(C)c3ccon3)oc2c1C (configuration not stated)	?	-9	2%	3%	16µM*	-4
CCCN(Cc1cc2cc(C)ccc2[nH]c1=O)C(=O)c1cccc(OC)c1	?	?	?	1%[0.365 µM]	?	-3
O=C(CCc1ncc(-c2ccccc2)o1)Nc1ccc(OCc2ccccc2)cc1	·	·	·	·	·	4
CCN(CC)S(=O)(=O)c1ccc(C)c(NC(=S)Nc2ccc(F)c(F)c2F)c1	·	·	·	·	·	10
O=C(O)Cn1c(=O)n(Cc2ccccc2)c2ccccc21	-13%	-13	-29%	0%	1%	-14
COc1ccc(-c2c(-c3ccc(OC)c(C)c3O)n[nH]c2C)cc1	?	?	11µM*	11µM*	?	0
CCOc1ccc(NC(=O)Cn2cnc3c2c(=O)n(C)c(=O)n3C)cc1	·	·	·	·	·	-2
Cc1cc(O)ccc1N/C=C(\C#N)c1nc2ccccc2o1	?	3	14%	-13%	12µM*	0
C=C(C)C(=O)/C=C/C=C/c1ccccc1	·	·	-7%	-3%	·	·
CCOC(=O)C(=Cc1ccc(-c2ccsc2C(=O)OC)o1)C(=O)OCC	26µM*	-5	39%	2%	?	-1
Cc1ccc(C2C=CC(C#N)=CN2Cc2ccccc2)cc1 (configuration not stated)	23µM*	69	·	·	?	-4
COc1ccccc1NC(=O)c1cc(-c2cc(OC)c(OC)c(OC)c2)nc2ccccc12	9.2µM*	-3	0%	?	7.3µM*	-5
CN1CCN(C(=O)CCN2C(=O)/C(=C\c3ccc(Cl)cc3)SC2=S)CC1	18µM*	-22	-20%	8%	?	-2
